Experiment [1] has as its target guinea pig Leukotriene D4 Receptor (LTD4), CYSLTR1 (gene 100135514) (UniProt Q2NNR5). The experiment can be described thus: NVS_GPCR_gLTD4: NovaScreen (NVS) G Protein-Coupled Receptor Assay for guinea pig Leukotriene D4 Receptor (LTD4) (AID 2283248). Summed up:
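Radioligand displacement on guinea pig lung membranes, 1 h incubation, filtration and scintillation counting; DMSO as negative control. Duplicate 25 uM primary screen, then singleton concentration-response up to 50 uM.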

The target in experiment [2] is human Adenosine A1 Receptor (AdoRA1), ADORA1 (gene 134) (UniProt P30542). The experiment can be described thus: NVS_GPCR_hAdoRA1: NovaScreen (NVS) G Protein-Coupled Receptor Assay for human Adenosine A1 Receptor (AdoRA1) (AID 2283254). The procedure, abridged: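 Radioligand competition binding on human cortical membranes, 1 h after compound addition; bound radioactivity read by filtration and scintillation counting. Loss of signal versus DMSO baseline scored as displacement; primary screen duplicate at 25 uM, actives retested in concentration series.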
human Adenosine A1 Receptor (AdoRA1), ADORA1 (gene 134), sequence (P30542 whole entry, looked up): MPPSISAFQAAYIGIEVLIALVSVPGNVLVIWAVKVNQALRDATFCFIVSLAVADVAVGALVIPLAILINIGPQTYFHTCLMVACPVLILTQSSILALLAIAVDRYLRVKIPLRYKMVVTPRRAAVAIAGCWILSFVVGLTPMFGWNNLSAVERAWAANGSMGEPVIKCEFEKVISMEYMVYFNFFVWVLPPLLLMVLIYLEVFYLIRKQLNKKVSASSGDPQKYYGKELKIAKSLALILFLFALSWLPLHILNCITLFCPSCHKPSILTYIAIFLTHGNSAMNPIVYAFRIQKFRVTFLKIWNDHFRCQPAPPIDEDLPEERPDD

Experiment [3] is described as follows: NVS_GPCR_bNPY_NonSelective: NovaScreen (NVS) G Protein-Coupled Receptor Assay for bovine Neuropeptide Y (NPY) Receptor, Non-selective Binding (AID 2283245). The procedure, abridged:
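Bovine hippocampal membranes incubated 1 hour with radioligand and test chemical. Bound ligand measured by filter-based scintillation counting. Single-concentration screen at 25 uM in duplicate, then concentration-response up to 50 uM.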

For experiment [4], the target named is human Serotonin, 5-Hydroxytryptamine Receptor 5A (5HT5A), HTR5A (gene 3361) (UniProt P47898). As to the kind of experiment: NVS_GPCR_h5HT5A: NovaScreen (NVS) G Protein-Coupled Receptor Assay for human Serotonin, 5-Hydroxytryptamine Receptor 5A (5HT5A) (AID 2283251). Summed up: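 Cell-free radioligand displacement binding on HEK293-derived membrane protein, 1 h incubation, filter-based scintillation counting. Primary screen in duplicate at 25 uM, actives followed in concentration series; loss of signal fitted versus DMSO.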
human Serotonin, 5-Hydroxytryptamine Receptor 5A (5HT5A), HTR5A (gene 3361), sequence (P47898 whole entry, looked up): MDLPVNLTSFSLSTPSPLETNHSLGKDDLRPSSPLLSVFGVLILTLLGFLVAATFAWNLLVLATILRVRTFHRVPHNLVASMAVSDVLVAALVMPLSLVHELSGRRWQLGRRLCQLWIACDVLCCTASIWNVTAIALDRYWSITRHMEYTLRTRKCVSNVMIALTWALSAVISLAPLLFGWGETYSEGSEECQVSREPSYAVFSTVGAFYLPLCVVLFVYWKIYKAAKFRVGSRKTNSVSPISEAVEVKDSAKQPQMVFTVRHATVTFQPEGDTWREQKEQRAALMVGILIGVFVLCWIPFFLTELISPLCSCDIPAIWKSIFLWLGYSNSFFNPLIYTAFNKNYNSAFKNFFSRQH

In experiment [5] the target is human Serotonin, 5-Hydroxytryptamine Receptor 6 (5HT6), HTR6 (gene 3362) (UniProt P50406). The experiment can be described thus: NVS_GPCR_h5HT6: NovaScreen (NVS) G Protein-Coupled Receptor Assay for human Serotonin, 5-Hydroxytryptamine Receptor 6 (5HT6) (AID 2283253). Summed up:
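Radioligand binding to 5HT6 in HEK293-derived membranes, cell-free, 1 h after dosing; bound ligand measured by filter-based scintillation counting. Primary screen in duplicate at 25 uM; actives retested in concentration series.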

Experiment [6] concerns the target human Serotonin, 5-Hydroxytryptamine Receptor 7 (5HT7), HTR7 (gene 3363) (UniProt P34969). The experiment can be described thus: NVS_GPCR_h5HT7: NovaScreen (NVS) G Protein-Coupled Receptor Assay for human Serotonin, 5-Hydroxytryptamine Receptor 7 (5HT7) (AID 2283255).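 Note: hits reduce specific radioligand binding relative to DMSO.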 The procedure, abridged:
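Radioligand displacement on membranes from CHO cells expressing human 5HT7, 1 h incubation, filter-based scintillation counting. Primary screen used a single 25 uM concentration in duplicate; actives were followed up in concentration series.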

The test system of experiment [7] is guinea pig Leukotriene B4 Receptor (LTB4), gene 100379538. As to the kind of experiment: NVS_GPCR_gLTB4: NovaScreen (NVS) G Protein-Coupled Receptor Assay for guinea pig Leukotriene B4 Receptor (LTB4) (AID 2283247). The procedure, abridged:
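Radioligand displacement on guinea pig spleen membranes, filter-based scintillation counting 2 h after dosing. Primary duplicate single point at 25 uM; hits over threshold (e.g. 30% inhibition) run in concentration-response up to 50 uM, DMSO baseline.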

In experiment [8] the target is guinea pig Opioid, Kappa 1 Receptor (OpiateK), OPRK1 (gene 100135587) (UniProt P41144). The experiment can be described thus: NVS_GPCR_gOpiateK: NovaScreen (NVS) G Protein-Coupled Receptor Assay for guinea pig Opioid, Kappa 1 Receptor (OpiateK) (AID 2283252).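 Note: active means reduced radioligand binding relative to DMSO.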 The method, then: (§1) NVS_GPCR_gOpiateK is a biochemical, single-readout assay that uses extracted gene-proteins from Guinea pig cerebellar membranes in a tissue-based cell-free assay. Measurements were taken 2 hours after chemical dosing in a 48-well plate.NVS_GPCR_gOpiateK is one of one assay component(s) measured or calculated from the NVS_GPCR_gOpiateK assay. It is designed to make measurements of radioligand binding, a form of binding reporter, as detected with scintillation counting signals by Filter-based radiodetection technology.Data from the assay component NVS_GPCR_gOpiateK was analyzed into 1 assay endpoint. This assay endpoint, NVS_GPCR_gOpiateK, was analyzed in the positive analysis fitting direction relative to DMSO as the negative control and baseline of activity. Using a type of binding reporter, loss-of-signal activity can be used to understand changes in the binding as they relate to the gene Oprk1. Furthermore, this assay endpoint can be referred to as a primary readout, because the performed assay has only produced 1 assay endpoint. To generalize the intended target to other relatable targets, this assay endpoint is annotated to the gpcr intended target family, where the subfamily is rhodopsin-like receptor.
guinea pig Opioid, Kappa 1 Receptor (OpiateK), OPRK1 (gene 100135587), sequence (P41144 whole entry, looked up): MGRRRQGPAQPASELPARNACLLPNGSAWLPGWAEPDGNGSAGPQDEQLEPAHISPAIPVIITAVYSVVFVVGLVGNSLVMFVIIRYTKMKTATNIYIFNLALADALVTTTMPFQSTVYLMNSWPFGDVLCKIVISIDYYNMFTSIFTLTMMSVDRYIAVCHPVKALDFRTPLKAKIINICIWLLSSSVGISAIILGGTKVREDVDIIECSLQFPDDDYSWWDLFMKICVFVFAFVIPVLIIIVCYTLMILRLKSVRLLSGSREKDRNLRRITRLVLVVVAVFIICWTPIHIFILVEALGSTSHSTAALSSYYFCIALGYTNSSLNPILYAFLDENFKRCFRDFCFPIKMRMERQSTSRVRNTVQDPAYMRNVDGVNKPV
Binding assays used specific radioligands (tritiated, iodinated) with non-radioactive competitive displacement ligands in agonist or antagonist protocols (as indicated) and various reference compounds and inhibitors to titrate specific binding to receptors and transporters. Most enzyme assays (CYPs, kinases, phosphatases, proteases, HDACs) used recombinant protein and specific substrates (fluorescence mostly, some colorimetric and radioactive) and inhibitors, followed by a biochemical separation of substrate and product. All assays for the biochemical HTS were initially run in duplicate at a single concentration (10 uM for CYP450 assays and 25 uM for all others). […] Each assay was run with positive and negative controls, and concurrent controls on every plate. The follow-up (secondary) screen tested active chemical-pairs in concentration series, as well as a few additional assays not tested in the primary screen, some selected negative inactives, and several cases re-run in the concentration series for confirmatory purposes.

Experiment [9] deals with bovine Histamine 1 Receptor (H1), gene 281231. The experiment can be described thus: NVS_GPCR_bH1: NovaScreen (NVS) G Protein-Coupled Receptor Assay for bovine Histamine 1 Receptor (H1) (AID 2283246). The method, then: as §1, with “NVS_GPCR_bH1” for “NVS_GPCR_gOpiateK”, “Bovine” for “Guinea pig”, “1 hour” for “2 hours”, “plate.NVS_GPCR_bH1” for “plate.NVS_GPCR_gOpiateK”, “NVS_GPCR_bH1,” for “NVS_GPCR_gOpiateK,”, “HRH1.” for “Oprk1.”
(§2) Binding assays used specific radioligands (tritiated, iodinated) with non-radioactive competitive displacement ligands in agonist or antagonist protocols (as indicated) and various reference compounds and inhibitors to titrate specific binding to receptors and transporters. Most enzyme assays (CYPs, kinases, phosphatases, proteases, HDACs) used recombinant protein and specific substrates (fluorescence mostly, some colorimetric and radioactive) and inhibitors, followed by a biochemical separation of substrate and product. All assays for the biochemical HTS were initially run in duplicate at a single concentration (10 uM for CYP450 assays and 25 uM for all others). […]

Experiment [10] has as its system guinea pig Muscarinic, Peripheral (Mperiperal) Receptor, Non-selective Binding, gene 100379235. The experiment can be described thus: NVS_GPCR_gMPeripheral_NonSelective: NovaScreen (NVS) G Protein-Coupled Receptor Assay for guinea pig Muscarinic, Peripheral (Mperiperal) Receptor, Non-selective Binding (AID 2283250). The method, then:
as §1, with “NVS_GPCR_gMPeripheral_NonSelective” for “NVS_GPCR_gOpiateK”, “bladder” for “cerebellar”, “1 hour” for “2 hours”, “plate.NVS_GPCR_gMPeripheral_NonSelective” for “plate.NVS_GPCR_gOpiateK”, “NVS_GPCR_gMPeripheral_NonSelective,” for “NVS_GPCR_gOpiateK,”, “Chrm3.” for “Oprk1.”
as §2

Where “and” joins values, the source holds several entries; their conditions need not be identical. Equal entries are not always repeated. Records with an inconclusive call do not appear. Calls of active or inactive are those of the source. Rule for the calls: active = hit-call score of the fitted dose curve at least 0.9, where 1 is the maximum; inconclusive = response in the unintended direction; inactive = score below 0.9.

guinea pig Leukotriene D4 Receptor (LTD4), CYSLTR1 (gene 100135514), sequence (Q2NNR5 whole entry, looked up): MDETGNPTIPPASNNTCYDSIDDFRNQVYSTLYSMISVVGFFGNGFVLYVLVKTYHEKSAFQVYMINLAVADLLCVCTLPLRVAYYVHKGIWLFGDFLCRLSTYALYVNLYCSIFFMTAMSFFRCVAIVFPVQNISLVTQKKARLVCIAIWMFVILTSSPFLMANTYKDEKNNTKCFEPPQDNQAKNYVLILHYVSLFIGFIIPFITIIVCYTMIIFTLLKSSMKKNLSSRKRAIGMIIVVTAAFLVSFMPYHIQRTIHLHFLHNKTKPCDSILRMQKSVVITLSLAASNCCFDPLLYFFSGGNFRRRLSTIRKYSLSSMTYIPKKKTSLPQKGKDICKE
human Serotonin, 5-Hydroxytryptamine Receptor 7 (5HT7), HTR7 (gene 3363), sequence (P34969 whole entry, looked up): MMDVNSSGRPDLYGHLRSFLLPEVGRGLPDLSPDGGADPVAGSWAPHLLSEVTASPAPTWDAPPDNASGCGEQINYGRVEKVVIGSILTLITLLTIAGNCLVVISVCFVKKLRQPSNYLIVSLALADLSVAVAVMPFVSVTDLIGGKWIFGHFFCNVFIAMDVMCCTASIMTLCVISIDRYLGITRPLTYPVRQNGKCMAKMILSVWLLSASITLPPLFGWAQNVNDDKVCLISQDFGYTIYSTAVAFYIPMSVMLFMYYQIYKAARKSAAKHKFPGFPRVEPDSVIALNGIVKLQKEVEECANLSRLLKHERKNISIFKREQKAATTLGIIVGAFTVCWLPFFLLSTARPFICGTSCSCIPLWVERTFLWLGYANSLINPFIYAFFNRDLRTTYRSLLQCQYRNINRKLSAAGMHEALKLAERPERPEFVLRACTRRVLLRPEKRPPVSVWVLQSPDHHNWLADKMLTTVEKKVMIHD
human Serotonin, 5-Hydroxytryptamine Receptor 6 (5HT6), HTR6 (gene 3362), sequence (P50406 whole entry, looked up): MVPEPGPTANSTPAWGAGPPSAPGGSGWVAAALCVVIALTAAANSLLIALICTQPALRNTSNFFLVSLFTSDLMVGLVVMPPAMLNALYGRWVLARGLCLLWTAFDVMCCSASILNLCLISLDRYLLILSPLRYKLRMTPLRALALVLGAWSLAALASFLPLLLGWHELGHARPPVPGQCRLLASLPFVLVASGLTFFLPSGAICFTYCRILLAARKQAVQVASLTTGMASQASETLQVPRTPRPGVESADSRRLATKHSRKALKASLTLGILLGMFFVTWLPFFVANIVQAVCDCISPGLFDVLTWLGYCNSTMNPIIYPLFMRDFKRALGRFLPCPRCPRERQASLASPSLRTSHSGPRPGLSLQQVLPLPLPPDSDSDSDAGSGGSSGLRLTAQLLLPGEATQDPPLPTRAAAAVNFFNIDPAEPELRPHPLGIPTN

On to `CS(=O)(=O)c1ccc([C@@H](CC2CCCC2)C(=O)Nc2cnccn2)cc1Cl`, for which the call in experiment [1] and in [2] was inactive.

For the compound `Cc1[nH]nc2c1N=C(c1ccccc1Cl)c1cc([N+](=O)[O-])ccc1N2`, in experiment [2], the compound was classed as inactive.

Consider `CC(C)(C)c1ccc(O)c(O)c1`, for which the outcome in experiment [1] was inactive.

Regarding `CCCCc1oc2ccccc2c1C(=O)c1cc(I)c(OCCN(CC)CC)c(I)c1`, the outcome in experiment [3] and in experiment [2] was inactive. In addition, the half-maximal activity concentration (AC50) (in general, the concentration at which the activity in the assay is half-maximal) in [4] is 13.7 µM (active); in experiment [5], 7.27 µM (active); in [6], 6.72 µM (active).

Regarding `CN(Cc1cnc2nc(N)nc(N)c2n1)c1ccc(C(=O)N[C@@H](CCC(=O)O)C(=O)O)cc1`, the compound was classed as inactive in experiment [5] and in experiment [2].

For the compound `CCCCCCCCCCCCOS(=O)(=O)O`, the AC50 in experiment [7] was 25 µM (active); in [1], 8.99 µM (active); in experiment [4], 9.77 µM (active); in experiment [6], 25 µM (active).

As to `CN(C)c1ccc(C(=C2C=CC(=[N+](C)C)C=C2)c2ccccc2)cc1`, in experiment [8], the AC50 was 15 µM (active) and 12.5 µM (active).

In the case of `O=C1OC2(c3ccccc31)c1cc(I)c(O)c(I)c1Oc1c2cc(I)c(O)c1I`, in experiment [8], the compound was called inactive. For the same compound, the concentration at half-maximal activity (AC50) in experiment [2] is 6.25 µM (active).

Take `C=CC(C)(CCC=C(C)C)OC(C)=O` (configuration not stated): in experiment [8], the AC50 is 46.5 µM (active).

On to `CCCCCCCCCCCCCCCC(=O)OC`, for which the compound was called inactive in [1].

In the case of `CN(C)CCOC(c1ccccc1)c1ccccc1`, the half-maximal activity concentration (AC50) in experiment [9] is 0.101 µM (active); in experiment [10], 0.574 µM (active); in experiment [8], 13 µM (active).

Consider `N=C(N)c1ccc(OCCCCCOc2ccc(C(=N)N)cc2)cc1`, for which the compound was called inactive in experiment [9] and in experiment [4]. The half-maximal activity concentration (AC50) in experiment [7] is 2.4 µM (active); in experiment [10], 0.954 µM (active); in experiment [8], 17.2 µM (active); in experiment [6], 3.18 µM (active).

Take `O=C(CCCN1CCC(O)(c2ccc(Cl)cc2)CC1)c1ccc(F)cc1`: the AC50 in experiment [9] is 10.5 µM (active); in [10], 5.15 µM (active). For the same compound, the call in experiment [4] was inactive.
